Screening results as filed in PubChem.
Cruzain inh noDet – cruzain (T. cruzi) inhibition without detergent; purified cruzain, Z-FR-AMC fluorescence, no detergent; Potency, µM, for inactives: max response, negative = inhibition, usual class: inhibitors; AID 1476; 200,000 compounds, 2.3% hits;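 further: plate controls were enzyme without inhibitor for no effect and buffer without enzyme for full effect; nearly all actives have a fitted effect of over 40% in size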
Target sequence (P25779 123-467 limits assumed): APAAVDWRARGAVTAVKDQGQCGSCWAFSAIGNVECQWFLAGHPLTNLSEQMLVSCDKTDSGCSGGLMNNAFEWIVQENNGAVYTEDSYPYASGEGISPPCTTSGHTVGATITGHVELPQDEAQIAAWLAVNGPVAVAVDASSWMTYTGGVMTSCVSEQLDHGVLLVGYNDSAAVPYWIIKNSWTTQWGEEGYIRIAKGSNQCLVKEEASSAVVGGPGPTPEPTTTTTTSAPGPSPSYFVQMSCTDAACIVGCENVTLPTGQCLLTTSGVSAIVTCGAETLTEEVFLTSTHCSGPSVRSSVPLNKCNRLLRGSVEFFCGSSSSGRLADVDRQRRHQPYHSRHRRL
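Detergent-free condition (0.00005% Triton X-100) in acetate buffer pH 5.5 with DTT. 1.5 nM enzyme and compound were pre-mixed 15 min, then 2 uM Z-FR-AMC substrate added; reaction progress from fluorescence change between first and third reads (60 s).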
Cruzain inh Det – blocks cruzain activity in presence of Triton detergent | AID 1478 | purified cruzain, Z-FR-AMC fluorescence, 0.01% Triton | Potency, µM, for inactives: max response, negative = inhibition, actives largely listed as inhibitors | P25779 | 200,000 compounds, 0.43% hits;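 further: plate controls were neutral wells for no effect and buffer without enzyme for full effect; nearly all actives have a fitted effect of over 40% in size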
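Detergent-containing arm of a paired screen for aggregation-based inhibition: 0.01% Triton X-100 present. Cruzain at 1.5 nM cleaved 2 uM Z-FR-AMC at pH 5.5 with 5 mM DTT; AMC fluorescence gain over 60 s measured activity.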
Starred values were filed as active, the others as inactive; ? = inconclusive. This is a sample that favours compounds with a hit; in the whole collection about 2.5% have one here. The call rests on the fitted dose curve; in most records, active means well fitted curve in the direction sought with a large enough effect; inconclusive means small, poorly fitted or top-dose-only effect, or another doubt; inactive means no such curve, though single readings can be large; an effect the other way counts as inactive or inconclusive. Potency means the concentration at half of the fitted maximal effect.

SMILES	Cruzain inh noDet	Cruzain inh Det
CCN(CC)c1ccc(-c2nc(-c3ccco3)no2)cc1[N+](=O)[O-]	16µM*	-4%
COc1ccccc1NC(=O)COc1ccc(/C=N/NS(=O)(=O)c2ccc(C)cc2)cc1	-28%	-3%
CCOc1ccccc1NC(=O)Cn1c(=O)n(C(C)C)c(=O)c2oc3ccccc3c21	19%	0%
Cc1ccc(C(=O)CN2/C(=C(\O)c3ccccc3)C(=O)c3ccccc3S2(=O)=O)c(C)c1	25µM*	0%
COc1cc(OC)cc(C(=O)Nc2ccc3oc(-c4cccc5c(Br)cccc45)nc3c2)c1	2%	0%
Cc1cc2nc(-c3ccc(SCC(=O)Nc4ccc(S(=O)(=O)N5CCCC5)cc4)nc3)[nH]c2cc1C	?	-12%
COc1ccc(C)cc1NC(=O)C1CCCN(S(=O)(=O)c2ccc3c(c2)oc(=O)n3C)C1 (centres undefined)	21%	-1%
COc1ccccc1-c1cc(C(=O)Nc2ccc(F)cc2F)no1	13µM*	1%
COc1cc(/C=C(\C#N)C(N)=O)cc(CSc2nc3ccccc3s2)c1O	-1%	-8%
O=C(CSc1nccn1Cc1ccc(Cl)cc1)Nc1nc2ccccc2s1	-19%	-8%
O=C(c1ccc2nc(-c3ccco3)c(-c3ccco3)nc2c1)N1CCN(c2ccccc2)CC1	-2%	?
COCCCNC(=O)C1CCN(C(=O)c2ccc(-n3ccc4ccccc43)s2)CC1	?	-5%
Cc1ccc2c(c1)-c1onc(C(=O)N3CCN(c4ccc(Cl)cc4)CC3)c1CO2	?	-4%
CCc1cc2c(-c3ccccc3)cc(=O)oc2c(CN2CCOCC2)c1O	4%	-6%
CCOC(=O)c1c(-c2cccc([N+](=O)[O-])c2)csc1NC(=O)CCCOc1ccccc1	32µM*	-4%
CCCCOc1ccc(CNC(=O)NS(=O)(=O)c2ccc(OCC)cc2)cc1	20µM*	0%
CCCCOc1ccc(S(=O)(=O)Nc2ccc(NC(C)=O)cc2)cc1	-5%	-9%
CCOC(=O)c1c(NC(=O)c2ccccc2N(C)S(=O)(=O)c2ccccc2)sc2c1CCCC2	20µM*	-2%
CCc1ccc(OCC(=O)Nc2ccc(Cl)c(-c3nc4cc(C)cc(C)c4o3)c2)cc1	11%	0%
COc1ccc2c(c1)[N+](=O)C(/C(C)=N/NC(N)=S)=C(C)[N+]2=O	-1%	-7%
O=C(Nc1ccccc1N1CCCC1)c1cc2ccccc2o1	-13%	-2%
CCc1ccc(Nc2sc(C(=O)c3ccc(F)cc3)c(N)c2S(=O)(=O)c2ccccc2)cc1	7.9µM*	-4%
O=C(NC(=S)Nc1ccc(N2CCOCC2)cc1)c1ccc2c(c1)OCCO2	-16%	-9%
O=C1C2C3C=CC(C3=C(c3ccccc3)c3ccccc3)C2C(=O)N1CCO (centres undefined)	?	-8%
CCC(=O)N1c2ccc(S(=O)(=O)CCC(=O)Nc3ccc(Br)c(C)c3)cc2CC1C (centres undefined)	-2%	-7%
SMILES	Cruzain inh noDet	Cruzain inh Det
CN(C)S(=O)(=O)c1ccc(C(=O)NCCSc2c(-c3ccc(Br)cc3)[nH]c3ccccc23)cc1	25µM*	1%
O=C(Nc1ccc(Cl)cc1)c1ccc2c(c1)N(Cc1ccccc1)C(=O)c1ccccc1S2(=O)=O	?	-7%
N#CCC(=N)N1CCN(c2ccccc2Cl)CC1	25µM*	-3%
Cc1ccc(-n2c(=O)c3ccc(C(=O)NCc4ccccc4Cl)cc3n(Cc3ccccc3F)c2=O)cc1	1%	-2%
CN(C)CCc1c[nH]c2ccc(CC3COC(=O)N3)cc12 (centres undefined)	-3%	7%
Clc1ccccc1-c1nnc2sc(-c3ccc(Br)o3)nn12	-13%	-5%
COc1ccccc1NC(=O)C1=C(C)Nc2nc(-c3cccs3)nn2C1c1cccnc1 (centres undefined)	16µM*	0%
COc1ccc(S(=O)(=O)NCc2ccc3c(c2)CCN3C(=O)c2ccccc2)cc1OC	3%	0%
CCn1c(=O)n(-c2ccc3c(c2)OCO3)c2nc(-c3ccc(C(C)C)cc3)nc(C(N)=O)c21	-10%	-1%
CCOc1ncccc1C(=O)OCC(=O)Nc1ccc(-c2nc3ccc(C)cc3s2)cc1	-3%	-5%
CCN(CC)C(=O)CN(C#N)c1nc(OC)nc(N(C)C)n1	-16%	-1%
CCOc1ccc(-c2nnn(CC(=O)NCCc3c[nH]c4ccccc34)n2)cc1	-17%	-8%
COc1ccc(NC(=O)c2cc(C)nc3ccccc23)cc1S(=O)(=O)Nc1ccccc1Cl	?	-7%
COc1ccc(NS(=O)(=O)c2cnc(N)nc2)cc1Cl	-4%	0%
c1ccc(C2CC(c3ccccc3)n3c(nc4ccccc43)N2)cc1 (centres undefined)	13µM*	1%
c1cc(CSSCc2ccncc2)ccn1	?	2.8µM*
CC(C)c1ccc(S(=O)(=O)c2nnn3c2nc(NCCc2ccccc2)c2sccc23)cc1	10µM*	0%
Cc1cccc(C(C)C)c1NC(=O)COC(=O)c1cccc(S(=O)(=O)N2CCc3ccccc3C2)c1	25µM*	1%
O=C(Nc1ccc(Br)c2cccnc12)c1cccc2ccccc12	6%	-1%
CCOc1ccc(CCNC(=O)Cn2ncn3c(cc4ccccc43)c2=O)cc1OCC	-4%	-2%
CCCCNC(=O)c1cc2n(n1)C(C(F)(F)F)CC(c1ccccc1)N2 (centres undefined)	?	-2%
CCc1ccc(C(=O)c2cn(CC(=O)Nc3cc(OC)ccc3OC)c3ccc(C)cc3c2=O)cc1	?	-6%
CCOC(=O)c1sc(-c2ccccc2)cc1NC(=O)Nc1ccc([N+](=O)[O-])cc1	10µM*	-3%
O=C1CCCC1C(O)c1ccc2ccccc2c1 (centres undefined)	7%	7%
C=CCn1c(-c2oc3nc(-c4ccccc4)cc(-c4ccccc4)c3c2N)n[nH]c1=S	25µM*	-11%
SMILES	Cruzain inh noDet	Cruzain inh Det
COc1ccc(Cn2nnnc2C(c2cccs2)N2CCN(c3ccccc3)CC2)cc1 (centres undefined)	9%	0%
O=C1c2[nH]nc(-c3ccc(Br)cc3)c2C(c2cccc(O)c2)N1c1ccc(Cl)cc1 (centres undefined)	?	-5%
CC(=O)Nc1ccc(OC(=O)c2cc3cc(Br)ccc3oc2=O)cc1	0%	0%
COc1ccc(N2C(=O)CS(=O)(=O)C23C(=O)N(Cc2ccccc2)c2ccccc23)cc1 (centres undefined)	3.2µM*	-3%
Cc1ccccc1OCCCCn1c(CCNC(=O)C(C)(C)C)nc2ccccc21	?	-7%
O=C(Nc1nc(-c2ccccc2)cs1)c1cccc([N+](=O)[O-])c1	?	-3%
O=C(NCCOc1ccccc1)O[C@@H]1C(=O)c2cc(Br)ccc2O[C@H]1c1ccc2c(c1)OCO2	-1%	-2%
CN1c2ccccc2C(C)(C)C12C=Nc1c(cc(N3CCOCC3)c3ccccc13)O2 (centres undefined)	25µM*	1%
COc1ccc2c(c1)C1=NN(/C(C)=C\C(C)=O)C(c3ccccc3)C1CC2 (centres undefined)	25µM*	-7%
O=C(Nc1ccccc1F)c1nc(S(=O)(=O)Cc2ccccc2F)ncc1Cl	-11%	-7%
O=C(CCSc1nc2ccccc2s1)N/N=C/c1c(O)ccc2ccccc12	13µM*	-2%
COc1ccc(/C=C/C=N/NC(=O)COc2ccc(OC)cc2)cc1	0%	-5%
Cc1ccc2nc(SCC(=O)Nc3ccc(C)c([N+](=O)[O-])c3)[nH]c2c1	-1%	-26%
CCC(/C=N/Nc1ccc(S(=O)(=O)N2CCCC2)cc1[N+](=O)[O-])CC	20µM*	-1%
